Bioassay records (PubChem BioAssay)
AHR act = activators of human aryl hydrocarbon receptor; P35869; AHR-responsive luciferase reporter cells, luminescence; activation, % at 5 µM; 2.5% of 320,000 active; in the data active = activation above about 47%
Target sequence (P35869 whole entry, looked up): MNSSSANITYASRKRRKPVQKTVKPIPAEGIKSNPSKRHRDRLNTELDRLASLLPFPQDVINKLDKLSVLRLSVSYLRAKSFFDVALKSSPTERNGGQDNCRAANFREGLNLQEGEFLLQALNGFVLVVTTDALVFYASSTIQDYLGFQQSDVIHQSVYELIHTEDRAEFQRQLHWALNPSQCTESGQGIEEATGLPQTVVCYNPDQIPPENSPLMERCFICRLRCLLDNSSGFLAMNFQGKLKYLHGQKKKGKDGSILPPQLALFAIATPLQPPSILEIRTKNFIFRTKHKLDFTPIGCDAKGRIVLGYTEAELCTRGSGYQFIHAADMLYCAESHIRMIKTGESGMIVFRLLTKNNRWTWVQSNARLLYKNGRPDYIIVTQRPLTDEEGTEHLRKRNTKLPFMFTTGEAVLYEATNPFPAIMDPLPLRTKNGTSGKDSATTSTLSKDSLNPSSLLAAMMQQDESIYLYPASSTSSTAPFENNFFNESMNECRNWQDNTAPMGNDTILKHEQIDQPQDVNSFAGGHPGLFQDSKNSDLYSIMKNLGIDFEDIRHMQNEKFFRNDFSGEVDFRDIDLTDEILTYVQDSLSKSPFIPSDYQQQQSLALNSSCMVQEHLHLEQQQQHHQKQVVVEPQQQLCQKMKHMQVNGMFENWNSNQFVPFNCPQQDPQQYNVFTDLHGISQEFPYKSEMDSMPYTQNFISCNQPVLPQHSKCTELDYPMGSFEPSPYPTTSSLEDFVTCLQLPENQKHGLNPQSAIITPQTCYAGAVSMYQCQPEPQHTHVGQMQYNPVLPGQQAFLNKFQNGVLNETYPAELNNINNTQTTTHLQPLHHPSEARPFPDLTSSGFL
GRIN3A LBD mod = NR3A (human) ligand-binding domain modulation | NR3A LBD differential scanning fluorimetry, Tm shift; 0% = protein alone, 100% = glycine-bound protein | Tm shift relative to glycine control, % at 25 µM | 2.5% of 340,000 active | AID 1259313;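 active = melting temperature shift of at least 10% of the positive control shift, at one fixed dose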
AI-2 QS mod = Vibrio harveyi AI-2 quorum sensing modulation. activity change, % at 7.5 µM. Vibrio harveyi JMH597 AI-2 luminescence/OD600 ratio, 9 h; hits give low values; strain lacks LuxN and CqsS sensors; 0 = neutral-control median. 0.4% of 300,000 active. AID 2094; in the data active = activity change below about -75%, passing the limit was not always enough; inconclusive = no clear call, values can overlap the other calls;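 also: luminescence divided by OD600 gain over 9 h not by final OD600 alone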
Cardio protect = protects H9c2 cardiomyocytes from peroxide injury | H2O2 injury protection, ATPLite, 2 h | protection from H2O2 cell death, % at 20 µM | 0.63% of 360,000 active | AID 588492;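 active = compounds giving at least 50% protection of heart cells from peroxide-induced death in the single-dose screen, raw or plate-pattern-corrected value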
Mot1-301 SUMO = SUMOylation pathway inhibition by Mot1-301 growth rescue | S. cerevisiae Mot1-301 growth rescue, ATP luminescence, 38.5C; percent above DMSO median, 100 means doubled | growth rescue, % at 18.8 µM | 1% of 320,000 active | AID 2716;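 active = every valid replicate shows activation above 250% relative to neutral control wells; inactive = the rest, any valid replicate at or below 250%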
NTR1 ag = agonists of human neurotensin receptor NTR1. P30989. NTR1-U2OS beta-arrestin-GFP spot imaging, agonist mode. activation, % at 20 µM. 0.17% of 330,000 active;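 active = activation at or above 40% of the spot to cytoplasm intensity ratio, with at least 20 cells analyzed; inconclusive = wells under 20 cells, flagged as cytotoxic or low count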
JMH597 growth rt = retest: inhibitors of Vibrio harveyi JMH597 growth; 1% of 750 active; growth inhibition, % at 7.5 µM; shares compounds with AI-2 QS mod; OD600 absorbance, 9 h; lacks LuxN and CqsS sensors; AID 2726;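 active = every replicate shows growth inhibition above 50%; inconclusive = at least half, but not all, replicates pass that cutoff; inactive = fewer than half of replicates pass it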
BB721 lum counter = retest counter-screen: BB721 constitutive quorum sensing luminescence decrease | shares compounds with AI-2 QS mod | Vibrio harveyi BB721 luminescence, 9 h | inhibition, % at 7.5 µM | 95% of 750 active | AID 2727;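 active = inhibition above about 80% in every replicate, not just on average, limit read from the data; inconclusive = at least half of replicates past the limit, but not all; inactive = fewer than half of replicates past the limit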
BB721 growth = retest: blocks Vibrio harveyi BB721 growth; shares compounds with AI-2 QS mod; OD600 absorbance, 9 h; growth inhibition, % at 7.5 µM; 3% of 750 active; AID 2728;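 active = every replicate shows growth inhibition above 50%; inconclusive = at least half but not all replicates above 50% inhibition; inactive = under half of replicates above 50% inhibition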
JMH597 AI-2 mod = Vibrio harveyi AI-2 signaling luminescence modulation – JMH597 strain, confirmation. shares compounds with AI-2 QS mod. Vibrio harveyi JMH597 AI-2 quorum sensing luminescence, 9 h; luxN and CqsS knockout, AI-2 only. inhibition, % at 7.5 µM. 97% of 750 active. AID 2736;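 active = every replicate shows more than 75% inhibition of signal versus neutral control wells; inconclusive = half to three quarters of replicates exceed 75% inhibition; inactive = fewer than half of replicates exceed 75% inhibition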
Numbers stand for hits; - = inactive; ? = inconclusive; . = no result shown. Compounds with a hit are over-represented: about 6.2% of the library has one in this group of screens.

SMILES	AHR act	GRIN3A LBD mod	AI-2 QS mod	Cardio protect	Mot1-301 SUMO	NTR1 ag	JMH597 growth rt	BB721 lum counter	BB721 growth	JMH597 AI-2 mod
COCC(=O)N(C)C[C@H]1N[C@@](C)(C(=O)OC)[C@H]2C(=O)N(C)C(=O)[C@@H]12	-	-	.	-	.	-	.	.	.	.
COC(=O)c1ccc(N/C=C\C(=O)c2ccc3c(c2)OCO3)cc1	-	-	-	-	-	-	.	.	.	.
CCOc1ccc(C(=O)Cn2cnc3ccccc3c2=O)cc1	-	-	-	-	-	-	.	.	.	.
CCCCC(Br)C(=O)Nc1ccc(S(=O)(=O)Nc2cc(C)nc(C)n2)cc1 (centres undefined)	-	-	-86	-	-	-	-	88	-	90
COc1ccc(C2(C)NC(=O)N(CC(=O)Nc3ccc(S(=O)(=O)N4CCCC4)cc3)C2=O)cc1 (centres undefined)	-	-	-90	-	-	-	-	89	-	94
CCN1CCN(C(=O)c2ccc(COc3ccc(Cl)cc3)o2)CC1	-	-	-	-	-	-	.	.	.	.
CC(O)(c1ccc(F)c(F)c1)c1nc(-c2cccc(C#N)c2)cs1 (centres undefined)	.	.	.	-	.	.	.	.	.	.
C/C(=N\NC(=O)c1ccccc1C)c1cccc([N+](=O)[O-])c1	-	-	-	-	-	-	.	.	.	.
O=C(Cc1ccc(Cl)cc1)N/N=C/c1cccs1	-	-	?	-	-	-	-	89	-	90
CCc1nnc2n1N=C(c1ccc(Br)cc1)CS2	-	-	-	-	-	-	.	.	.	.
O=C(c1cc2cc(F)ccc2[nH]1)N1CCN(C(=O)c2ccco2)CC1	54	-	-84	-	-	-	-	85	-	91
CN(C(=O)COC(=O)CNC(=O)c1ccc(C(C)(C)C)cc1)c1c(N)n(Cc2ccccc2)c(=O)[nH]c1=O	-	-	-	-	-	-	.	.	.	.
CC(=O)Nc1ccc2c3c(cccc13)CC2	-	-	-	-	-	-	.	.	.	.
CCCCC(=O)NC(=S)Nc1ccc(S(=O)(=O)N2CCCC2)cc1	-	-	-84	-	.	-	-	86	-	92
c1ccc2c(c1)oc1c(NCc3ccc4c(c3)OCO4)ncnc12	-	-	-88	-	-	-	-	93	-	97
Cc1cccc(-c2nnc(SCc3ccccc3)o2)c1	-	-	-89	-	.	-	-	96	?	97
CC(C)C(=O)OCc1cn(-c2ccc(Cl)c(Cl)c2)nn1	-	-	-82	-	-	-	-	95	-	96
CCCCCc1nnc(NC(=O)c2cccc(S(=O)(=O)N3CCOCC3)c2)s1	-	-	.	-	.	-	.	.	.	.
c1ccc(CSc2nnc(-c3cccs3)o2)cc1	-	-	-90	-	-	-	-	97	-	98
CC(=O)c1c(C)cc(C)c(CSc2nnc(-c3ccco3)o2)c1C	-	-	-81	-	-	-	-	89	-	91
Cc1ccc(NC(=O)CN(C)C(=O)CSc2nnc(C)s2)cc1	-	-	.	-	-	-	.	.	.	.
CCC(CO)Oc1cc(NC(=O)c2ccccc2[N+](=O)[O-])c2ncn(C(C)C)c2c1 (centres undefined)	-	-	.	-	-	-	.	.	.	.
Oc1ccc(-n2nnnc2SCc2ccccc2Br)cc1	.	-	?	-	-	-	-	81	-	87
CCc1ccc(CCC(=O)Nc2ccc(C)c(C)c2)o1	-	-	-87	-	-	-	-	93	-	96
CCCCC(=O)Nc1cccc(-c2cn3ccsc3n2)c1	-	-	-	-	-	-	.	.	.	.
SMILES	AHR act	GRIN3A LBD mod	AI-2 QS mod	Cardio protect	Mot1-301 SUMO	NTR1 ag	JMH597 growth rt	BB721 lum counter	BB721 growth	JMH597 AI-2 mod
Cc1cc(=O)oc2cc(OCCCC[n+]3ccccc3)ccc12	-	-	-	-	-	-	.	.	.	.
O=C(NCCOc1ccccc1)c1ccc2c(c1)S(=O)(=O)c1cc(Cl)ccc1C2=O	-	-	.	-	-	-	.	.	.	.
O=C(Nc1cccc(-n2cnnn2)c1)c1ccncc1	-	-	-	-	-	-	.	.	.	.
O=S1(=O)C=C(Oc2ccc3ccccc3c2)c2ccccc21	-	-	-83	-	-	-	-	95	-	96
Cc1cc(-c2ccncc2)n2ncc(-c3ccccc3)c2n1	.	.	.	-	.	.	.	.	.	.
CCN1CCN(C(=O)c2c(-c3c(Cl)cccc3Cl)noc2C)CC1	-	-	-	-	-	-	.	.	.	.
Nc1cc(Oc2ccc(Cl)cc2Cl)nc(N)n1	-	-	-95	-	-	-	-	99	-	99
O=C(Nc1ccc2oc(-c3ccccc3F)nc2c1)c1cncc(Br)c1	-	-	-	-	-	-	.	.	.	.
CC(C)c1ccc(CN2CCC2(C)C(=O)Nc2cnc3ccccc3c2)cc1 (centres undefined)	.	.	.	-	.	.	.	.	.	.
CC(C)N1CCC1(C)C(=O)Nc1cc(-c2ccccc2)nn1C (centres undefined)	.	.	.	-	.	.	.	.	.	.
Cn1c2ccccc2c(=O)c2cc(C#Cc3ccc(N)cc3)ccc21	-	-	-	-	-	-	.	.	.	.
O=C(c1ccc(COc2ccc(Cl)cc2)o1)N1CCN(Cc2ccc3c(c2)OCO3)CC1	-	-	-97	-	402	-	133	100	111	100
O=C1CN(C(=O)COC(=O)CCCOc2ccccc2)c2ccccc2N1	-	-	-81	-	-	-	-	94	-	96
CC1CC(O)C2C3(C)CCCC2(COC3=O)C12CCC1(CCOC1=O)O2 (centres undefined)	.	.	.	-	.	.	.	.	.	.
Clc1ccc(-c2nnc(CCc3ccccc3)o2)c(Cl)c1	-	-	-90	-	-	-	-	97	-	98
Cc1cc(C)cc(NC(=O)CN2C(=O)NC(C)(c3ccccc3)C2=O)c1 (centres undefined)	-	-	-83	-	-	-	-	86	-	92
Cc1ccc(NC(=O)COCC(=O)Nc2ccc(F)cc2)cc1	-	-	-	-	-	-	.	.	.	.
CN(C)S(=O)(=O)c1ccc(C(=O)OCCc2ccccc2)cc1	-	-	-92	-	-	-	-	96	-	98
CCOc1ccc(S(=O)(=O)N(CC)CC(=O)NCc2ccccn2)cc1C	-	-	-	-	-	-	.	.	.	.
c1ccc(-c2csc(Nc3ncccn3)n2)cc1	-	-	-	-	-	-	.	.	.	.
CC1(C(=O)Nc2cccc3cccnc23)CCN1Cc1ccc(-c2ccccc2)o1 (centres undefined)	.	.	.	-	.	.	.	.	.	.
c1ccc(-c2nnc(-c3ccccn3)c(-c3ccccn3)n2)nc1	-	-	-	-	-	-	.	.	.	.
CCOC(=O)N/N=C/c1cn(Cc2ccc(Cl)cc2)c2ccccc12	-	-	-	-	-	-	.	.	.	.
Cc1ccc2c(=O)n3c(nc2c1)C(CC(C)C)NC(=O)c1ccc(Cl)cc1-3 (centres undefined)	-	.	.	.	-	-	.	.	.	.
CCOc1ccc(NC(=O)C2CCN(S(=O)(=O)c3cccnc3)CC2)cc1	-	-	-86	-	-	-	-	95	-	97
Cc1cccc(OCC(=O)O/N=C(\N)c2ccccn2)c1	-	-	-91	-	-	-	-	93	-	96
